# Shown are actives, neighbours in structure and some others; about 2.1% of the full set was active somewhere.
# aSyn UTR inh: MLPCN primary screen, SNCA 5' untranslated region; alpha-synuclein 5'UTR reporter, inhibitor activity; AID 1813; inhibition, % (tested at 7.5 µM); hit rate 0.82% among 300,000; in the data active = inhibition above about 60%;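 note: H4 neuroglioblastoma cells stably carrying SNCA 5'UTR luciferase fusion; 0% = DMSO wells and 100% = positive control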
# BaF3 tox: counter-screen for JAK2V617F inhibitors: parental Ba/F3 viability inhibitors; CellTiter-Glo ATP luminescence; inhibition, % at 5.6 µM; hit rate 1.1% among 220,000;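 active = inhibition above a per-campaign cutoff, the mean inhibition of all tested compounds plus 3 SD, cut at about 27% in these data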;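 note: 0% = DMSO wells and 100% = JAK Inhibitor I control wells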
# KLF5 inhibitor: kruppel-like factor 5 inhibition. hit rate 0.23% among 290,000. AID 1700. DLD-1 KLF5 promoter-luciferase reporter, luminescence. inhibition, % at 5 µM;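 active = inhibition above a per-plate limit of that plate's mean compound inhibition plus 3 SD, cut at about 60% in these data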;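 note: 0% = DMSO wells and 100% = LY294002 at 200 µM; higher means less KLF5 promoter-driven luciferase light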
# Ba/F3 V617F tox: loss of viability in JAK2V617F-driven Ba/F3 cells. Ba/F3 EpoR-JAK2V617F viability, ATP luminescence. inhibition, % at 5.6 µM. hit rate 1.1% among 220,000;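 active = inhibition above the campaign mean plus 3 SD over all tested compounds, cut at about 24% in these data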;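 note: cytokine-independent growth of Ba/F3 cells driven by EpoR plus mutant JAK2; 0% = DMSO-treated cells and 100% = JAK inhibitor I control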
# APP transl inh: APP translation inhibition; hit rate 0.82% among 190,000; inhibition, % at 2 µM; SH-SY5Y APP 5'UTR-luciferase reporter, luminescence;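 active = inhibition above a set limit, derived from the sample mean plus 3 SD, cut at about 45% in these data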
# IEC-6 tox: IEC-6 cytotoxicity, counter-screen for KLF5 inhibitors | luminescence viability | inhibition, % at 5 µM | hit rate 0.78% among 290,000; in the data active = inhibition above about 22%;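 note: 0% = plate median of test compound wells and 100% = cytotoxic reference compound wells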
# An asterisk follows results filed as active; . = not tested or not shown.
SMILES,aSyn UTR inh,BaF3 tox,KLF5 inhibitor,Ba/F3 V617F tox,APP transl inh,IEC-6 tox
O=C(O)c1ccc(N/N=C/c2ccc(OC(=O)c3cccc(Cl)c3)cc2)cc1,76*,0,-15,-1,.,-2
COc1cccc(CN(C)C(=O)CSc2nc3ccccc3[nH]2)c1OC,-43,.,-56,.,.,4
CCCCN(CCCC)C(=O)c1cc2ccccc2c(=O)o1,18,37*,12,19,26,-6
CCc1ccc(S(=O)(=O)/N=C2/C=C(Sc3ncn[nH]3)C(=O)c3ccccc32)cc1,.,34*,-5,71*,75*,1
Cc1ccc(CC(=O)NCc2ccc(F)cc2)cc1,3,58*,20,35*,-9,50*
Cc1ccc2[nH]c3c(c2c1)CCCC3C(N)=O (stereo unspecified),-25,4,-37,-1,-16,-4
O=C(c1ccc(Cl)cc1)N1CCCCC(Sc2nnc(-c3ccc4c(c3)OCO4)o2)C1=O (stereo unspecified),92*,2,-43,-2,8,-1
Nc1nonc1C(=O)NCCNCc1ccccc1OCc1ccccc1F,-11,7,10,4,-4,2
c1ccc(-c2noc(-c3ccc4c(c3)OCO4)n2)nc1,91*,28*,-35,26*,30,8
O=C(CN1C(=O)c2ccccc2S1(=O)=O)c1ccccc1F,82*,.,8,.,.,2
CCC(C)(C)c1ccc(OCCCC[n+]2cccc(C)c2C)c(C(C)(C)CC)c1,101*,99*,41,99*,.,22
Cc1ccc(-c2c[n+](CC(=O)c3cccs3)c3n2CCC3)cc1,4,62*,1,33*,.,5
CN(CC(=O)Nc1ccccc1Cl)C(=O)CSc1nnc(N)s1,0,.,.,.,.,.
COc1ccccc1CN1CC(C(=O)NCc2ncccc2C)CCC1=O (stereo unspecified),-25,.,-24,.,.,-7
COc1cc(C)ccc1Oc1ncnc(N)c1[N+](=O)[O-],-23,.,-3,.,.,5
COc1ccc(-c2cc(C(=O)N/N=C/c3cccnc3)c3cc(C)cc(C)c3n2)cc1,-35,.,-12,.,.,14
COc1cccc2c1C(=O)c1c(O)c3c(c(O)c1C2=O)C[C@@](O)(C(=O)CO)C[C@@H]3O[C@H]1C[C@H](N)[C@H](O)[C@H](C)O1,109*,101*,42,102*,95*,94*
Cc1ccccc1-c1nc(-c2ccccn2)no1,95*,12,10,11,-90,16
Cc1c(Cl)cccc1NC(=S)N=Nc1c(O)n(CN2CCOCC2)c2ccccc12,64*,6,-21,7,46*,16
Nc1cc2c3c(cccc3c1)C(=O)N(CCN1CCCC1)C2=O,54,83*,-9,97*,.,62*
CCOc1ccc(C(=O)Nc2cccc3cccnc23)cc1,-19,.,-40,.,.,-7
O=C(c1ccnc(Cl)c1)N1CCCC(N2CCN(c3ccccc3F)CC2)C1 (stereo unspecified),10,.,5,.,.,-1
COc1cc([N+](=O)[O-])cc(/C=N/NC(=O)c2ccc(NC(=O)c3ccc(C)cc3)cc2)c1O,42,1,-7,-1,87*,-5
COc1ccc(NC(=O)C2C3C=CC4(O3)C2C(=O)N(CCCN2CCCC(C)C2)C4C(=O)NC2CCCCC2)cc1 (stereo unspecified),5,.,-12,.,.,-10
N#CC1=C(N)Oc2cc(O)ccc2C1c1ccc(Br)s1 (stereo unspecified),1,.,-33,.,.,-5
SMILES,aSyn UTR inh,BaF3 tox,KLF5 inhibitor,Ba/F3 V617F tox,APP transl inh,IEC-6 tox
O=C1c2ccccc2C(=O)c2c1oc(C(F)(F)F)c2C(=O)c1ccccc1,101*,2,-44,-1,-10,-3
Cc1ccc(S(=O)(=O)Nc2ccc(NC(=O)Nc3ccc(F)cc3F)cc2)cc1,78*,7,-2,0,-19,1
C(#Cc1ccccc1)C[N+]1(CC#Cc2ccccc2)CCCCC1,28,69*,12,87*,2,-1
COc1ccc(C(=O)/C=C/C(=O)N(Cc2ccccc2OC)C(C(=O)NC2CCCCC2)c2ccncc2)c(O)c1 (stereo unspecified),16,6,-13,-1,-4,1
COc1ccc(S(=O)(=O)N2CCCCCC2)cc1C(=O)N(C)Cc1ccc(Cl)cc1Cl,4,.,.,.,.,.
N/C(=N\OC(=O)c1ccccc1Cl)c1ccncc1,-107,2,-137,-4,-94,2
Clc1cccc(Cl)c1Cn1nnc(N2CCCC2)n1,-64,61*,-26,34*,.,0
CC(=O)N(O)CCCCCNC(=O)CCC(=O)N(O)CCCCCNC(=O)CCC(=O)N(O)CCCCCN,75*,9,-7,4,13,1
COc1ccc(OCC(O)CN2CCC(CN3C(=O)c4cccc5cccc(c45)C3=O)CC2)cc1 (stereo unspecified),3,.,.,.,.,.
COc1ccc(NC(=S)NN(C)C(=S)Nc2ccc(OC)cc2)cc1,23,4,-4,1,93*,14
CN(CC(O)COc1ccc(OCC(O)CN(C)C2CCCCC2)cc1)C1CCCCC1 (stereo unspecified),-11,6,-36,1,9,11
CN(C)CCCN(C(=O)COc1ccccc1)c1nc2ccc(F)cc2s1,-21,8,-30,2,8,1
Cc1onc(-c2c(F)cccc2Cl)c1C(=O)N1CCOC12CCCCC2,-9,5,-6,2,-41,-2
O=C(O)CC(CC(=O)O)(C(=O)O)c1ccccc1,-1,-2,2,-3,.,-6
CCO[C@H]1OC(C(=O)N2CCN(C)CC2)=C[C@@H](C2CC2)[C@@H]1CCCO,-1,-2,6,-2,2,4
CCC(C)(C)c1ccc(Oc2ccc(N)cc2)cc1,127*,15,51,13,80*,1
OC1(c2cccs2)CN(c2ccc(Cl)cc2)C2=[N+]1CCCS2 (stereo unspecified),-9,-1,-43,-2,-9,-1
O=C(N/N=C/c1cc(Br)c(Br)s1)c1ccncc1,84*,11,-22,1,-7,0
CCc1ccc(-c2nnn(CCC(=O)OC)n2)cc1,77*,6,-6,-2,48*,0
CN(C)S(=O)(=O)c1ccc(C(=O)OCCN=C2NS(=O)(=O)c3ccccc32)cc1,3,.,18,.,.,5
CC(=O)Nc1cccc(N=NN2CCCCC2)c1,.,5,-21,0,15,-6
N#Cc1c(NC(=O)c2ccccc2)sc2c1CCC2,-288,28*,-148,37*,-109,14
CC[C@@H]1CC=C[C@H]2[C@H]1C(=O)N(Cc1ccccc1)[C@H]2c1ccc2ccccc2c1,7,.,.,.,.,.
CSc1ccc(CN2C(=O)NC3(CCCCC3)C2=O)cc1,0,7,0,5,14,2
CC(C)(C)c1cc(C(=O)Nc2cccnc2)cc(C(=O)Nc2cccnc2)c1,1,.,-13,.,.,8
CCN(CC(=O)Nc1ccccc1C(F)(F)F)C(=O)CSCc1ccc(C)cc1,11,.,.,.,.,.
COc1ccc(S(=O)(=O)N2CCCOC2CNC(=O)C(=O)NC2CCCC2)cc1 (stereo unspecified),12,.,-53,.,.,7
Cc1nc(N)nc(N)c1CCCc1ccc(Cl)c(Cl)c1,92*,.,.,.,.,.

# Screening data: PubChem BioAssay, several laboratories
